Only some compounds are listed: those with a hit (about 4.6% of all), similar ones and a draw of the others.
USP8 block: blocks human USP8 ubiquitin-rhodamine cleavage. inhibition, % at 20 µM. purified USP8, Ub-rhodamine cleavage fluorescence, 30 min. P40818. 4.2% of 47,000 active
USP10 inh: blocks human USP10 ubiquitin-rhodamine cleavage. Q14694. 1.1% of 47,000 active. purified USP10, Ub-rhodamine fluorescence, 60 min. AID 1645856. inhibition, % at 20 µM
UCHL1 block: human UCHL1 deubiquitinase inhibition | AID 1645859 | P09936 | 0.2% of 47,000 active | inhibition, % at 20 µM | purified UCHL1, Ub-rhodamine cleavage fluorescence
Target sequence (P09936 whole entry, looked up): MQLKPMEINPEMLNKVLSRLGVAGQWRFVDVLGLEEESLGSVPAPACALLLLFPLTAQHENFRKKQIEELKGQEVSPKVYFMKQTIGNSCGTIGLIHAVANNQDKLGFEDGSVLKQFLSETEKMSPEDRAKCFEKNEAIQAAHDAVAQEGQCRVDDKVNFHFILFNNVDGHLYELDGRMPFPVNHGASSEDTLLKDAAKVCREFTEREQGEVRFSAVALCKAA
USP7 block: blocks human USP7 ubiquitin-rhodamine cleavage; 0.3% of 47,000 active; inhibition, % at 20 µM; Q93009; AID 1645854; purified USP7, Ub-rhodamine cleavage fluorescence
* hit, by the source's call. No stated cut-off is given here; in the data, active means inhibition above about 30%; inactive means the rest.

SMILES	USP8 block	USP10 inh	UCHL1 block	USP7 block
O=C(Nc1ccc(N2CCC(n3cccc3)CC2)cc1)c1ccccc1	30*	15	1	8
CCCCC/C=C/C(O)C(O)/C=C/c1ccc(Cl)c(O)c1CO (stereo not drawn)	-78	-8	-17	-73
CN1CC(=O)N(C2CCNC2)Cc2c(NCc3cc(F)cc(F)c3)ncnc21 (stereo not drawn)	-285	-1	-3	0
CNC(=O)N1CC2CN(S(=O)(=O)c3cccc(C)c3)CC(C1)O2	5	0	2	3
Cc1ccccc1CNC(=O)c1cccc(N2C(=O)CCS2(=O)=O)c1	8	-3	-2	2
Clc1ccc(CN2CCc3nc(Nc4ccc5c(c4)OCO5)ncc3C2)cc1	30*	6	9	-11
CC(=O)N1CCC2(CC1)OC(C(=O)Nc1cccnc1)Cn1ccnc12 (stereo not drawn)	-38	-11	-2	-4
COc1ccc(C(=O)Nc2cc(F)c3nc(N4CCOCC4)ccc3c2)c(OC)c1	78*	-11	6	-16
Cc1cc(C)cc(NC(=O)Cn2cnc3c(nnn3Cc3ccccc3F)c2=O)c1	13	15	0	12
COCCn1ccc2nc(C)c(C(=O)Nc3ccc4c(c3)OCO4)cc2c1=O	75*	-2	9	4
O=C(Nc1cccc(CO)c1)c1ccc(COc2ccc(Cl)cc2)cc1	2	-1	4	-4
N#Cc1c2c(c3nncn3c1NCc1cccnc1)CN(Cc1ccccc1)CC2	-63	-3	-25	-30
COc1cc2cc3c(c(O)c2c(O)c1-c1c(OC)cc2cc4c(c(O)c2c1O)C(=O)OC1CC(C)OC41)C(=O)OC1CC(C)OC31 (stereo not drawn)	58*	30	23	11
Cc1c(CC(=O)N2CCN(c3ccc(F)cc3)CC2)c(=O)oc2cc(O)ccc12	18	0	-2	0
CN(C)c1nc2cc(C(=O)N3CCCC3)sc2n1-c1ccccc1	57*	-6	7	0
COc1cccc(CNC(=O)CCC(=O)N2CCSc3ccccc32)c1OC	7	-1	-2	-1
Cc1ccc(NC(=O)c2ccc3nn(CC(=O)Nc4ccc(C)cc4C)c(=O)n3c2)cc1	53*	3	-4	11
CC1c2cc3c(cc2CCN1CC(=O)Nc1cc(Cl)ccc1-n1cncn1)OCCCO3 (stereo not drawn)	47*	-3	0	-19
CC1CCN(c2nc(F)c3c(c2F)S(=O)(=O)CCN3CC2CCCO2)CC1 (stereo not drawn)	-39	6	5	-34
COc1ccc(NS(=O)(=O)c2cc(-c3cnc(C4CC4)o3)ccc2C)cc1OC	-5	1	-1	-2
Cc1cccc(NC(=O)Cc2nnc(-c3ccc4ncccc4c3)o2)c1	-278	-6	-4	-5
CCC(C(=O)Nc1ccc(-c2nc3cccnc3s2)cc1)c1ccccc1 (stereo not drawn)	36*	1	-2	4
COc1ccc(NC(=O)Cn2cc(C(=O)c3ccccc3)c(=O)c3cc4c(cc32)OCCO4)cc1	10	11	2	1
CCCn1c(NC(=O)Cc2coc3cc(OC)ccc23)nc2ccccc21	61*	-2	-8	-21
Cc1ccc(CNC(=O)c2ccc3nn(CC(=O)Nc4ccccc4F)c(=O)n3c2)cc1	67*	23	0	10
SMILES	USP8 block	USP10 inh	UCHL1 block	USP7 block
O=C(CC1CCCC1)Nc1cc(F)c2nc(N3CCOCC3)ccc2c1	71*	-4	0	-2
Cc1ccc(C(=O)Nc2cc3c4c(c2)CC(=O)N4CCC3)cc1	19	-3	-1	-4
Cc1nc2ccc(NC(=O)/C=C/c3cn(-c4ccccc4)nc3-c3cccnc3)cc2s1	38*	0	-2	13
COc1ccccc1[C@]12C[C@H]1CN(C(=O)Nc1ccncc1)c1cccnc1C2=O	-10	0	-2	1
Cc1ccc(-c2c3c(=O)n(C)c(=O)n(C)c3cn2-c2ccc3c(c2)OCCO3)cc1	63*	-1	2	-3
O=S(=O)(c1ccc2c(c1)OCCO2)N1CCC(N2CCCCC2)CC1	2	-6	-3	-4
O=C(Nc1cc(F)c2nc(N3CCOCC3)ccc2c1)C1CCCC1	57*	-3	-1	-6
Cc1nc2c(c(-c3ccc(O)cc3)n1)CCNCC2	46*	-7	-4	-2
Cc1ccc(NC(=O)CC2=NC(=O)C(CC(=O)Nc3ccccc3C)S2)cc1 (stereo not drawn)	39*	20	3	-1
